Source: PubChem BioAssay
M1 ag parental: nonselective activator or artifact in parental CHO-K1 cells. actives 0.48% (n = 360,000). activation, % at 3 µM. AID 602248. Fluo-8 calcium fluorescence; scaled to maximal ATP response, vehicle zero; in the data active = activation above about 15%;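 note: untransfected CHO-K1 host cells lacking M1 receptor as counterscreen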
TMEM16A act: mouse TMEM16A channel activation, primary screen; Q8BHY3; HEK293 TMEM16A/YFP-H148Q/I152L, iodide quench fluorescence; stronger effect = lower value; B-score at 10 µM; actives 0.3% (n = 340,000);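 active = fluorescence-ratio B-score plate-corrected deviation score at least 3 library SD below zero, with starting fluorescence score within 5 deviations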;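 note: channel opened by trigger with iodide after compound preincubation; score built on the fluorescence ratio of max minus min over baseline; more negative score means more quench and so TMEM16A activation or potentiation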
CHO-K1 Ca antag: nonselective inhibitor or artifact in parental CHO-K1 cells | ATP-induced calcium, Fluo-8 fluorescence | inhibition, % at 3 µM | actives 0.6% (n = 360,000) | AID 602250;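 active = inhibition above a per-plate cutoff, the plate's mean sample inhibition plus 3 SD, cut at about 24% in these data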;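 note: 0% = DMSO plus EC80 ATP and 100% = DMSO alone without ATP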
ANO1 block: mouse TMEM16A channel inhibition, primary screen | Q8BHY3 | HEK293 TMEM16A/YFP iodide influx fluorescence, ionomycin | normalized B-score (activity score, 25-100; higher = stronger inhibition) at 10 µM | actives 1.2% (n = 310,000) | AID 588511;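 active = ratio plate-corrected score three or more library SD toward inhibition, starting fluorescence score within five deviations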;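 note: score derived from kinetic fluorescence span divided by baseline fluorescence per well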
M1 PAM parental: M1 PAM counterscreen hit in parental CHO-K1 cells; ATP EC20, Fluo-8 calcium fluorescence; 0% at ATP EC20, 100% at ATP max; AID 602247; actives 0.02% (n = 360,000); activation, % at 3 µM;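 active = activation above the run cutoff, the mean activation of all test compounds plus 3 SD, cut at about 40% in these data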;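 note: peak over basal fluorescence ratio in a 140 s read after ATP addition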
NTR1 agonist: agonists of human neurotensin receptor NTR1. P30989. NTR1-U2OS beta-arrestin-GFP spot imaging, agonist mode. activation, % at 20 µM. actives 0.17% (n = 330,000). AID 493036;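 active = activation at or above 40% of the spot to cytoplasm intensity ratio, with at least 20 cells analyzed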;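 note: 0% = DMSO without peptide and 100% = 100 nM NTR1 peptide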
Target sequence (P30989 whole entry, looked up): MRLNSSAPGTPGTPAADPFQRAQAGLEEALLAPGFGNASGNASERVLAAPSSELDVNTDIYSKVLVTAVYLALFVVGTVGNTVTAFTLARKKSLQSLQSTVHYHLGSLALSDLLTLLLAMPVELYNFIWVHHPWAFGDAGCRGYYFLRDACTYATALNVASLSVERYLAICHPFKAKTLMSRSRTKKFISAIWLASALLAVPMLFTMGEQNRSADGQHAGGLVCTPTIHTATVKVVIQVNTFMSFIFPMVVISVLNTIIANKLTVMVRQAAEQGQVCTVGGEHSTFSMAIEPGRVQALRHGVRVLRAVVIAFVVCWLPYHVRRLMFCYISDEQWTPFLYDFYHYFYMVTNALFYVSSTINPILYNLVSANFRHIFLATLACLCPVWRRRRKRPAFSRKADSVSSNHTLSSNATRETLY
Numbers without * were called inactive; i = inactive; / = no result given. This is a sample that favours compounds with a hit; in the whole collection about 2.2% have one here.

SMILES | M1 ag parental | TMEM16A act | CHO-K1 Ca antag | ANO1 block | M1 PAM parental | NTR1 agonist
CCCCCc1c2c(cc(O)c1C(=O)O)OC(=O)c1c(cc(OC)cc1C(=O)CCCC)O2 | 0 | i | -6 | 100* | 14 | 38
O=C(/C=C/Nc1ccccc1)c1ccc(Oc2ncccn2)cc1 | 0 | i | 26* | i | -7 | 1
FC(F)(F)c1cc(Cl)c2nc(-c3ccc(Cl)cc3)c(Cc3ccsc3)n2c1 | 0 | / | 31* | / | -9 | /
CCNC(=O)C1(C)CCCN(C(=O)c2cc(C)nn2C(C)(C)C)C1 (stereo unspecified) | 0 | / | -8 | / | -2 | /
CCCCN1C(=O)Cc2c1nc(N)c1c(N)nc(N(CCC)CCC)c(C#N)c21 | 0 | i | 25* | i | -9 | /
O=C(NCc1ccccn1)[C@@H]1CCCN1C(=O)[C@@H]1CCCN1C(=O)c1cccc2ccccc12 | 0 | / | 8 | / | -14 | /
O=C(Cn1cnc2c(OCc3ccccc3)ncnc21)NCCc1c[nH]c2ccccc12 | 2 | / | -5 | / | -4 | -1
C=CCNC(=O)c1cccc(OC2CCN(CC(C)(C)C)CC2)c1 | 0 | i | 1 | i | 4 | 1
CN(C(=O)CSc1nc(-c2ccc(C(C)(C)C)cc2)c(C#N)c(=O)[nH]1)C1CCCCC1 | 0 | i | -1 | i | 29 | 7
O=C1c2ccccc2C(=O)N1CCSC(=S)N1CCOCC1 | 0 | i | -16 | i | 8 | 1
CC(C)(C)c1nc2cc(Cl)c([N+](=O)[O-])cc2o1 | 5 | i | -10 | 100* | 15 | 2
CN(C)C(CNC(=O)c1cc2ccccc2o1)c1ccco1 (stereo unspecified) | 1 | i | -12 | / | 13 | -2
CCOc1ccc(NC(=O)CCN2CCN(S(=O)(=O)c3cc(Cl)ccc3OC)CC2)cc1 | 4 | i | -20 | i | 41* | -1
Cc1cc(C)nc(/N=C(\N)Nc2cccc(OCc3ccccc3)c2)n1 | 46* | i | 22 | i | -30 | 6
CCCCCCn1c(CN2CCN(CCO)CC2)nc2c1c(=O)n(C)c(=O)n2C | 0 | i | 24* | i | -7 | 2
O=C(CCCc1ccccc1)Nc1ccnn1C1CCN(Cc2ccccc2)CC1 | 5 | i | -8 | i | 14 | 0
CC1=C2C3OC(=O)C(C)C3CCC2(C)C=CC1=NO (stereo unspecified) | 1 | i | -5 | / | -8 | /
Nc1ccn([C@@H]2O[C@H](C(=O)NCC(F)(F)F)[C@@H](O)[C@H]2O)c(=O)n1 | 0 | / | 16 | / | 3 | /
NC(=S)N/N=C/c1c[nH]c2ccc(OCc3ccccc3)cc12 | 3 | i | -5 | 25* | -4 | 2
O=S(=O)(c1cccs1)N1CCCCC1 | 0 | / | -4 | / | -4 | /
Cc1cc(C)c2nc(-c3ccccn3)cc(C(=O)Nc3ccc(S(=O)(=O)Nc4onc(C)c4C)cc3)c2c1 | 1 | i | -6 | i | 24 | 0
CC1(C(=O)Nc2ccc3c(c2)OCO3)Cc2c(-c3cccc(C(N)=O)c3)ccnc2O1 (stereo unspecified) | 0 | / | 0 | / | 2 | /
Clc1ccc(C(c2nnnn2C2CCCC2)N2CCN(c3nc4ccccc4s3)CC2)cc1 (stereo unspecified) | 1 | -12* | -24 | i | 34 | -1
CCOC(=O)c1ccc2c(c1)N(CC#N)C(=O)C(C)(C)O2 | 0 | i | -7 | 25* | -1 | -1
O=S(=O)(c1ccc(Cl)s1)N1CCN(C/C=C/c2ccccc2)CC1 | 0 | -7* | 22 | i | -3 | 4
SMILES | M1 ag parental | TMEM16A act | CHO-K1 Ca antag | ANO1 block | M1 PAM parental | NTR1 agonist
Cc1cccc(S(=O)(=O)NNC(=O)Cc2cccn2C)c1 | 0 | i | -1 | 25* | 20 | 2
O=c1oc(-c2ccccc2NS(=O)(=O)c2ccccc2)nc2ccccc12 | 1 | i | 29* | i | -6 | 0
Cc1cccc(CN2[C@H](COCc3ccccc3)C=CS2(=O)=O)c1 | 1 | / | 14 | / | 8 | /
CC1CCC(C(C)C)C(NC(=O)c2ccncc2)C1 (stereo unspecified) | 0 | / | 22 | / | -6 | /
COC(=O)CCCn1cc(CN2CC(N3CCN(C4CCN(C)CC4)CC3)CS2(=O)=O)nn1 (stereo unspecified) | 0 | / | -8 | / | 4 | /
C[C@@H](c1ccccc1)N1C[C@H](COCc2ccccc2)Oc2cc(N3CCC[C@@H]3CO)ccc2S1(=O)=O | 1 | / | -25 | / | 21 | /
Cc1ccc2nc(C(C)(C)C)c(Cc3cccc(Cl)c3)n2c1 | 0 | / | 4 | / | -10 | /
O=C(Nc1ccc(-n2ccc(C(F)(F)F)n2)cc1)Nc1cccc(Cl)c1 | 15 | i | 30* | i | -25 | 15
CN1CCCC(OC(=O)c2ccc(Cl)cc2)C1 (stereo unspecified) | 1 | i | -7 | i | 20 | 2
COc1ccccc1Cc1c(-c2ccco2)nc2c(C)cc(Br)cn12 | 1 | / | 0 | / | 5 | /
CCN=C(NCC)SC1CC(=O)N(c2cccc(OCC)c2)C1=O (stereo unspecified) | 7 | -9.4* | 30* | i | -8 | 1
Cc1cccc(Oc2coc3cc(OC(=O)c4cc5ccccc5oc4=O)ccc3c2=O)c1 | 2 | i | -2 | i | 16 | 4
O=S(=O)(Nc1ncnc2sc3c(c12)CCC3)c1cc(F)ccc1F | 0 | i | 6 | i | -16 | 3
COc1cccc(/C=N/Nc2snc(SC)c2C#N)c1O | 17* | i | 16 | 100* | 4 | 10
O=C1/C(=C/c2ccc(Br)cc2)Oc2cc(O)ccc21 | 5 | i | 17 | 100* | -25 | 15
CC(=O)N1CCN(C(=O)c2cccc(NS(=O)(=O)c3ccc(Br)cc3)c2)CC1 | 0 | i | 2 | i | -17 | 2
COc1ccc(C(C(=O)NC2CCCC2)N(C(=O)c2ccoc2C)c2ccc(C)c(C)c2)cc1 (stereo unspecified) | -1 | i | 25* | i | -14 | 5
COc1ccccc1NC(=O)c1ccc(NC(=O)COC(=O)C2CCCCC2)cc1 | 19* | i | 7 | i | 7 | 1
Cc1cc(C)c2c(CN3CCN(Cc4ccccc4)CC3)cc(=O)oc2c1 | 17* | i | -2 | i | -4 | 3
CC(C)c1ccc(C2=C(O)c3ccccc3C(=O)C2=O)cc1 | 0 | i | -2 | 25* | 16 | 0
Cc1cc2cc(CN(CCN3CCOCC3)C(=O)Nc3ccccc3F)c(=O)[nH]c2cc1C | 1 | i | -7 | i | 14 | 0
CC(C)(C)C1CCC2(CC1)C(C#N)=C(SCC(=O)NC1CCCCC1)NC(=O)C2C#N (stereo unspecified) | 1 | i | -6 | 100* | 2 | 4
COC(=O)c1ccc(CSc2nc(-c3ccco3)cc(C(F)(F)F)n2)o1 | 0 | -5.1* | -10 | i | 9 | 2
